The list is not random: actives were taken first. Their share in the collection is about 11%.
WT yeast gro inh: growth inhibition of WT strain, primary screen, mitochondrial fusion inhibitor project, WT and mutant strains, chemical genetic | mitochondrial fusion phenotypic screen | inhibition, % at 10 µM | actives 2.1% (n = 190,000); in the data active means inhibition above about 58%; tested in S. cerevisiae
Lmaj promast: Leishmania major promastigote growth inhibition, primary screen; inhibition, % at 10 µM; actives 9% (n = 200,000); Leishmania major promastigotes, resazurin fluorescence viability; in the data active means inhibition above about 50%;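 further: promastigotes grown with compound for 44 hours at 28 °C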
Autophagy mod: autophagy modulators in MEF cells, primary screen, imaging, high-content, MEF GFP-LC3. MEF GFP-LC3 puncta imaging; test concentration mostly 10 µM. calls only at 10 µM (by protocol). actives 0.98% (n = 190,000). AID 463193, 2010;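 active means percentage of spot-positive cells more than 3 SD above its plate mean, without a fluorescence outlier flag or 80% toxicity; inconclusive means no clear call, values can overlap the other calls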;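 further: spot-positive cell cutoff set from DMSO-treated cells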
Ins promoter up: insulin promoter activators in MIN6 cells, imaging, high-content screening, mouse beta cells; MIN6 insulin promoter-GFP reporter; active compounds read high; z-score at 5 µM; actives 0.3% (n = 190,000); AID 1625, 2009;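 active means z-score above 3 at 5 µM with at least 500 cells counted in the well; inconclusive means wells under 500 cells, flagged as cytotoxic or low count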
INS promoter inh: inhibitors of insulin promoter-driven GFP, primary screen, imaging, TRM-6 cells (human fetal islet line), eGFP reporter, cell count | reporter expression induced with tamoxifen | actives 0.9% (n = 130,000) | inhibition, % at 2 µM;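 active means inhibition above the mean plus 3 SD, with well images judged a real hit on visual review, cut at about 60% in these data, passing the limit was not always enough; inconclusive means inhibition over the cutoff but images rejected on review; inactive means inhibition not above the cutoff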
Starred values were filed as active, the others as inactive.

Screening Clc1cccc(Oc2ncccn2)c1 returned WT yeast gro inh 3, Lmaj promast 50*, Autophagy mod inactive, Ins promoter up -0.12 and INS promoter inh 0.
`CCCCCn1c(=NC(=O)c2ccco2)c(C(=O)OCC)cc2c(=O)n3ccccc3nc21` gave WT yeast gro inh -2, Lmaj promast 49, Autophagy mod inactive, Ins promoter up -0.26 and INS promoter inh -42.
`COc1cc(C(=O)ON=C2C=C(C)C(=O)C(C)=C2)cc(OC)c1OC` gave WT yeast gro inh 2, Lmaj promast 89*, Autophagy mod inactive, Ins promoter up 0.42 and INS promoter inh 25.
Screening CC(C)[C@H](NC(=O)c1ccccc1Cl)C(=O)Nc1nc(-c2ccccn2)cs1 returned WT yeast gro inh 40, Lmaj promast 99*, Autophagy mod inactive and Ins promoter up -0.25.
For O=c1[nH]c(=O)n(Cc2ccccc2)c2nc(-c3ccc(Oc4ccc(F)cc4)c([N+](=O)[O-])c3)n(CCO)c12 the results were WT yeast gro inh 18, Lmaj promast 22, Autophagy mod inactive, Ins promoter up 0.18 and INS promoter inh 74*.
Screening O=C1C=CC(=O)N1c1ccc(OC(F)F)cc1 returned WT yeast gro inh 42, Lmaj promast -4, Autophagy mod inactive, Ins promoter up 0.13 and INS promoter inh inactive.
Cc1ccnc(NS(=O)(=O)c2ccc(NC(=O)CSc3nc(-c4ccccc4)cc(=O)[nH]3)cc2)n1 was read as WT yeast gro inh -10, Lmaj promast 94*, Autophagy mod inactive and Ins promoter up 0.37.
`Cn1c(-c2cc(Cl)ccc2O)nc2c1c(=O)[nH]c(=O)n2Cc1ccccc1` gave WT yeast gro inh 8, Lmaj promast 54*, Autophagy mod inactive and Ins promoter up -1.4.
For O=C(CSc1nc2cc(Cl)ccc2s1)NCc1ccc2c(c1)OCO2 the results were WT yeast gro inh -6, Lmaj promast 76*, Autophagy mod inactive, Ins promoter up 0.12 and INS promoter inh 15.
CN(C)CCCOc1cccc(Oc2ccccc2)c1 was read as WT yeast gro inh -14, Lmaj promast 99*, Autophagy mod inactive, Ins promoter up 0.11 and INS promoter inh 50.
`COCCNCCCOc1ccc(Br)cc1Cl` gave WT yeast gro inh 4, Lmaj promast 81*, Autophagy mod inactive, Ins promoter up -0.1 and INS promoter inh -8.
`Cn1c(=O)c2c(nc(SCC(=O)N3CCCCCC3)n2C)n(C)c1=O` gave WT yeast gro inh 3, Lmaj promast 1, Autophagy mod inactive and INS promoter inh -100.
`Cc1ccc(S(=O)(=O)NN=C2CCN(Cc3ccccc3)CC2)cc1` gave WT yeast gro inh -19, Lmaj promast 0, Autophagy mod inactive, Ins promoter up -0.05 and INS promoter inh -83.
For Cc1cc([N+](=O)[O-])nn1CCCC(=O)Nc1sc2c(c1C(N)=O)CCCC2 the results were WT yeast gro inh 3, Lmaj promast 6, Autophagy mod inactive, Ins promoter up 0.67 and INS promoter inh -17.
Cc1nc(C(=O)Nc2cccc(Cl)c2)nn1-c1cc(OC(C)C)c(Cl)cc1Cl was read as WT yeast gro inh 67*, Lmaj promast 0, Autophagy mod inactive, Ins promoter up -0.36 and INS promoter inh -47.
`CN(C)S(=O)(=O)c1cccc(NC(=O)c2cc(-c3cccs3)nn2-c2ccccc2)c1` gave WT yeast gro inh 7, Lmaj promast 8, Autophagy mod inactive, Ins promoter up -1.2 and INS promoter inh -19.
NC(=O)C1CCN(CC(=O)Nc2cccc(C(=O)Nc3cccc(C(F)(F)F)c3)c2)CC1 was read as WT yeast gro inh -3, Lmaj promast -4, Autophagy mod inactive and Ins promoter up -1.2.
For CC(Sc1nnc(-c2cccnc2)n1-c1ccccc1F)C(=O)N1CCCc2ccccc21 (stereo not drawn) the results were WT yeast gro inh -1, Lmaj promast 23, Autophagy mod inactive, Ins promoter up 0.56 and INS promoter inh 16.
`Cc1ccc2c(c1)-c1c(ssc1=S)C(C)(C)N2C(=O)c1ccco1` gave WT yeast gro inh 53, Lmaj promast 33, Autophagy mod inactive, Ins promoter up -0.88 and INS promoter inh 71.
`Cc1cc(OCC(=O)N2CCc3ccccc3C2)c2c(-c3ccccc3)cc(=O)oc2c1` gave WT yeast gro inh 55, Lmaj promast 25, Autophagy mod inactive, Ins promoter up 0.08 and INS promoter inh -60.
`O=C(Nc1cccc(F)c1)c1cccnc1NCCc1ccccc1` gave WT yeast gro inh 36, Lmaj promast 25, Autophagy mod inactive, Ins promoter up -0.41 and INS promoter inh 18.
Screening COc1ccc2c(c1)S/C(=C\C(=O)c1ccncc1)N2C returned WT yeast gro inh 48, Lmaj promast 97*, Autophagy mod inactive, Ins promoter up 0.81 and INS promoter inh 0.
`CCOC(=O)N1c2ccccc2Sc2ccccc21` gave WT yeast gro inh 3, Lmaj promast 15, Autophagy mod inactive and Ins promoter up -0.04.
`CC(C)c1csc(CN2CCN(Cc3ccc(F)c(F)c3)C(CCO)C2)n1` (stereo not drawn) gave WT yeast gro inh 4, Lmaj promast 70*, Autophagy mod inactive and Ins promoter up 1.1.
For Cn1c(=O)[nH]c(=O)c2c1nc(SCCN1CCCCC1)n2Cc1ccccc1 the results were WT yeast gro inh -3, Lmaj promast 99*, Autophagy mod inactive and INS promoter inh 25.
`CC(=O)Nc1ccc(S(=O)(=O)N(Cc2ccco2)CC2CCCO2)cc1` (stereo not drawn) gave WT yeast gro inh 0, Lmaj promast -3, Autophagy mod inactive, Ins promoter up -2 and INS promoter inh -11.
For COc1ccc(C(=O)/C=C2/Sc3cc4c(cc3N2C)OCO4)cc1 the results were WT yeast gro inh 7, Lmaj promast 27, Autophagy mod inactive and Ins promoter up -0.23.
For COc1ccc(C(=O)C2CCCN(Cc3sc(N4CCCC4)nc3Cl)C2)c(OC)c1 (stereo not drawn) the results were WT yeast gro inh 5, Lmaj promast 99*, Autophagy mod inactive and Ins promoter up 0.61.
`O=c1c2cc(N3CCOCC3)ccc2[nH]c(=S)n1Cc1ccc(Cl)cc1` gave WT yeast gro inh 22, Lmaj promast 8, Autophagy mod inactive and Ins promoter up 1.5.
CC1CCc2sc3nc(NCc4ccco4)n4ncnc4c3c2C1 (stereo not drawn) was read as WT yeast gro inh 82*, Lmaj promast 5, Autophagy mod inactive and Ins promoter up 0.
Screening Cc1cc(N2CCOCC2)nc2ccc(NC(=S)N3CCCCC3C)cc12 (stereo not drawn) returned WT yeast gro inh -36, Lmaj promast 85*, Autophagy mod inactive and INS promoter inh 73*.
`COc1ccccc1C1(CC(=O)Nc2nccs2)CCOC(C(C)C)C1` (stereo not drawn) gave WT yeast gro inh 6, Lmaj promast 85*, Autophagy mod inactive and Ins promoter up -0.32.
For CC(C)N1CCC(=NNc2ccc(S(=O)(=O)N3CCOCC3)cc2[N+](=O)[O-])CC1 the results were WT yeast gro inh -9, Lmaj promast 99*, Autophagy mod inactive and INS promoter inh 3.

Bioassay records from PubChem.
